Results on 58 compounds are retold here after PubChem BioAssay AID1445 (SRMLSC, 2008).

In all, about 220,000 compounds went through this assay and about 910 (0.41%) were called active. The entries come from a sample that favours actives as a whole. Entries with a potency or affinity are not part of this list. Values without a mark were called inactive.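 The calls were made as follows: active = primary inhibition above the hit cutoff, then over 50% inhibition at one or more dose response concentrations (cut at about 23% in these data, passing the limit was not always enough); inconclusive = conflicting primary data, or primary hits not chosen for dose response; inactive = low primary inhibition, or under 50% at every dose.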

In general, inhibition refers to the drop in the measured response relative to a control, in per cent.

In the assay the target is Aminopeptidase N (Plasmodium falciparum (isolate 3D7)) (UniProt O96935). Description: P. falciparum M1AAP inhibitors, biochemical, fluorogenic H-Leu-NHMec substrate, 1536-well (AID 1445).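 Also: plate controls were DMSO full reaction for no effect and no enzyme background for full effect.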 Particulars: recombinant M1AAP, H-Leu-NHMec fluorogenic kinetic assay; at 30 µM, hits give high values unless noted.
Sequence of Aminopeptidase N (Plasmodium falciparum (isolate 3D7)) (O96935 whole entry, looked up): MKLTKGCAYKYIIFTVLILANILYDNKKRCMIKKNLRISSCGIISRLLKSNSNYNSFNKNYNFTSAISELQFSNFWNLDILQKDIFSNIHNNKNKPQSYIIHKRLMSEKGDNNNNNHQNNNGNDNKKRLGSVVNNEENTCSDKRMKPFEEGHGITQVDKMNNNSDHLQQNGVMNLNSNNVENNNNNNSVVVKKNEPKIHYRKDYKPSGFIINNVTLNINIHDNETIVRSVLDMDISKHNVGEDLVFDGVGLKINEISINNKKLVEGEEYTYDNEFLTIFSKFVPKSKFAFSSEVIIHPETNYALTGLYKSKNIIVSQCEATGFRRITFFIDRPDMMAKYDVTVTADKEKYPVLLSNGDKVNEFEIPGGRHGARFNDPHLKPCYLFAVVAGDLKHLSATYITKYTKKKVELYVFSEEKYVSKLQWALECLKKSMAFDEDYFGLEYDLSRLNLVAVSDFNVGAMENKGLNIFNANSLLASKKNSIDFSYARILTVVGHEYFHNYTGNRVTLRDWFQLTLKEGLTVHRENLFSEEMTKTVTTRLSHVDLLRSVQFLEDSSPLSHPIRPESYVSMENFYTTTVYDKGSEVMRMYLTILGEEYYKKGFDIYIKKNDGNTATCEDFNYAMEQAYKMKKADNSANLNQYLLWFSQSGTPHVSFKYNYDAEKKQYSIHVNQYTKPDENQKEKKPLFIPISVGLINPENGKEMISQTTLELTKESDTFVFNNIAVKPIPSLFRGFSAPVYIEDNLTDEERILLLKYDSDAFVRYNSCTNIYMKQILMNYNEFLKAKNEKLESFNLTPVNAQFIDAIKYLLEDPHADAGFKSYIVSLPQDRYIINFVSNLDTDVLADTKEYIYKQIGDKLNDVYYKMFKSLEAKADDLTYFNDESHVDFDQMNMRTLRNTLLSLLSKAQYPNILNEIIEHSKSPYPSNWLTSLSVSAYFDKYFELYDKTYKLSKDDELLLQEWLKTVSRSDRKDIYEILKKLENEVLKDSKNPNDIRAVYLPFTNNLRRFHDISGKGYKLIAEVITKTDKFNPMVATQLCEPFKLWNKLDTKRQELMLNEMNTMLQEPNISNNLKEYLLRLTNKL
Consider `CC(=O)Nc1c(S(=O)(=O)c2ccccc2)c2nc3ccccc3nc2n1Cc1ccccc1`, for which the inhibition is 22.9%.

Regarding `Cc1cccc(NC(=O)N(Cc2cc3cc(C)cc(C)c3[nH]c2=O)CC2COCCO2)c1` (stereo not drawn), the inhibition was 2.91%.

For the compound `CN(C(=O)c1ccccc1)C1(C)CCS(=O)(=O)C1` (stereo not drawn), the inhibition is -2.77%.

In the case of `N#Cc1c(NC(=O)CCN2C(=O)c3ccccc3C2=O)oc(-c2ccccc2)c1-c1ccccc1`, the inhibition is 5.82%.

On to `O=C(CNC(=O)c1ccccc1)N/N=C/c1cn[nH]c1-c1ccccc1`, for which the inhibition is 4.33%.

Turning to `O=C1CC(N(Cc2ccco2)C(=O)Nc2ccc(F)cc2)C(=O)N1c1ccc(F)cc1` (stereo not drawn), the inhibition is 23.6% (active).

`N#CC(=NCc1cccnc1)C1=C(O)c2ccccc2C1=O`: the inhibition is -2.18%.

Regarding `O=C(CCCCCN1C(=O)c2ccccc2C1=O)NCc1ccco1`, the inhibition was 19.7%.

For the compound `Cc1ccc(S(=O)(=O)Nc2cccc(-c3cn4ccsc4n3)c2)cc1`, the inhibition is 7.08%.

With `Cc1nnc(SCC(=O)Nc2cccc(C(F)(F)F)c2)[nH]c1=O`, the inhibition is 3.06%.

Consider `COC(=O)CSc1[nH]c2ccc(F)cc2c1[N+](=O)[O-]`, for which the inhibition was 13%.

On to `O=C(NN1CCOCC1)c1sc2cccc(F)c2c1Cl`, for which the inhibition is 4.71%.

`Cc1ccc(NC(=O)COC(=O)CNC(=O)c2ccc(C)s2)cc1`: the inhibition was 5.25%.

Turning to `Cc1nc2c(C)cccn2c1/C(O)=C1\C(=O)C(=O)N(CCN(C)C)C1c1ccccc1` (stereo not drawn), the inhibition was -2.63%.

In the case of `O=S(=O)(c1ccc2ccccc2c1)N1CCN(C(=S)Nc2ccc(F)cc2)CC1`, the inhibition is 3.26%.

Consider `CC1=C(C#N)C(=O)NC(=O)/C1=C/c1ccc(-c2ccc(S(N)(=O)=O)cc2)o1`, for which the inhibition is 28.5%.

Consider `COc1ccc(C(=O)COc2ccc(F)cc2)c(O)c1C`, for which the inhibition is 0.41%.

Consider `O=C(NCc1ccccc1Cl)c1ccc(CSc2nc3ccncc3[nH]2)cc1`, for which the inhibition was 1.57%.

Regarding `O=C(CCc1ccccc1)N/N=C/c1cc(Br)ccc1O`, the inhibition is 16.7%.

For `COC(=O)N/N=C/c1cc([N+](=O)[O-])cc(Br)c1O`, the inhibition was 19.9%.

With `O=C(Cc1c(Cl)cccc1Cl)NCCc1ccc(Cl)cc1`, the inhibition is 13.8%.

Take `CCCc1cc(=O)oc2cc(C)cc(OCc3nn[nH]n3)c12`: the inhibition is 17.7%.

Regarding `Cc1ccc(C(=O)Nc2nc3nc(-c4ccccc4)cc(=O)n3[nH]2)cc1`, the inhibition is 25.9% (active).

As for `Cn1nc(-c2ccc(Cl)cc2)cc1NC(=O)CCCC(=O)O`, the inhibition is -1.87%.

In the case of `CCOC(=O)c1coc(CNC(=O)c2c(C)oc3c2CCCC3)c1`, the inhibition was 4.14%.

Consider `CCN(CC)c1cc(C)c2cc(NC(=O)c3ccc(Br)o3)ccc2n1`, for which the inhibition was 8.17%.

As for `Cc1ccc(NC(=O)CCNS(=O)(=O)c2ccc3c(c2)c(=O)n(C)c(=O)n3C)cc1C`, the inhibition is 9.45%.

`CCN1C(=O)[C@H]2[C@H]3[C@H](O)[C@H](O)C/C(=N\O[C@H](C)c4cn([C@H](CO)Cc5ccccc5)nn4)[C@@H]3CC[C@H]2C1=O`: the inhibition is -7.3%.

For the compound `CCO[C@@H]1OC(C(=O)N2CCOCC2)=C[C@H](c2ccc(C(F)(F)F)cc2)[C@H]1CCCO`, the inhibition was 2.16%.

In the case of `Cc1cccc(NC(=O)c2c(-c3ccccc3)noc2C)n1`, the inhibition was 3.16%.

In the case of `CCOC(=O)C1C(=O)CC(C)(O)C(C(=O)OCC)C1c1ccc(Br)cc1` (stereo not drawn), the inhibition is 11.1%.

In the case of `CCCCc1cc(=O)oc2cc(OCC(=O)N(CC)CC)c(Cl)cc12`, the inhibition is 6.8%.

Regarding `Cc1csc(NC(=O)CSc2nc(C(C)C)nc3c2c(=O)n(C)c(=O)n3C)n1`, the inhibition is -1.73%.

Turning to `CC(Sc1ccc(Cl)cc1)C(=O)Nc1ccccc1C(=O)N1CCOCC1` (stereo not drawn), the inhibition was -3.03%.

As to `COc1cccc(NC(=O)C(Sc2nnc(-c3ccncc3)n2-c2ccc(Cl)cc2)c2ccccc2)c1` (stereo not drawn), the inhibition was -1.95%.

For `O=C1OCC=C1NNC(=O)c1cccnc1`, the inhibition was 4.75%.

For the compound `O=C(NCc1ccccc1)C1CCCN(S(=O)(=O)c2cccnc2)C1` (stereo not drawn), the inhibition is 20%.

As to `Cc1ccc(N2CC(C(=O)Nc3cccc(F)c3)CC2=O)cc1` (stereo not drawn), the inhibition was 2.83%.

In the case of `CCN(CC)C(=O)C1CCCN(Cc2ccc(OC)c(C)c2)C1` (stereo not drawn), the inhibition was -5.17%.

With `Cc1nc2sc(C(c3ccc(C(C)C)cc3)N3CCN(CCO)CC3)c(O)n2n1` (stereo not drawn), the inhibition was 1.32%.

On to `CCc1cccc(CC)c1NC(=O)COC(=O)c1ccc(F)c(S(=O)(=O)N(CC)CC)c1`, for which the inhibition is 3.7%.

Take `CC(=O)/C(N=Nc1ccc(C(=O)O)cc1)=C(\C)O`: the inhibition is 7.52%.

Regarding `Cn1c(SCc2nc(-c3ccccc3)no2)nnc1-c1cccs1`, the inhibition was -3.32%.

As for `COc1ccc(/C=C/c2cc(C(F)(F)F)[nH]c(=O)n2)cc1OC`, the inhibition was 10.6%.

Take `O=C(Cn1cnc([N+](=O)[O-])n1)N/N=C/c1ccccc1O`: the inhibition is 0.91%.

For `CCCN(CCC)C(=O)CSc1nc2ccsc2c(=O)n1NC(=O)c1ccccc1`, the inhibition was 2.56%.

In the case of `O=C(NN1C(=O)c2ccccc2NC1c1ccco1)c1ccc(Br)cc1` (stereo not drawn), the inhibition is 5.55%.

As to `Cc1cccc(C)c1OCC(=O)NCc1nnc(SCC(=O)NC2CCCCC2C)n1C` (stereo not drawn), the inhibition was 24.1% (active).

Regarding `CCn1cc(CNC(=O)CSc2nc(-c3ccc(OC)c(OC)c3)cc(C(F)(F)F)n2)c(C)n1`, the inhibition was 8.78%.

Regarding `CN(CC(=O)N1CCCCCC1)S(=O)(=O)c1ccc(Br)s1`, the inhibition is 8.78%.

As for `O=C(c1ccccc1)N1CCC(O)(c2ccc3c(c2)OCO3)CC1`, the inhibition was -2.13%.

Take `Cc1csc(Nc2ccccc2)[n+]1C`: the inhibition was -12.3%.

As for `COc1cc(/C=N/n2cnnc2)ccc1OS(=O)(=O)c1ccccc1[N+](=O)[O-]`, the inhibition is -1.85%.

As to `CCCn1c(C)cc(/C=C(\C#N)C(=O)OCC(=O)NC(=O)NCC)c1C`, the inhibition is 8.1%.

In the case of `Cc1ccc2nc(NC(=O)CSc3nncc(=O)n3N)sc2c1`, the inhibition was -3.78%.

As to `C=CCSC1=N/C(=C\c2cc(OCC)c(OC(C)=O)c([N+](=O)[O-])c2)C(=O)S1`, the inhibition was 10.7%.

`COc1ccccc1NC(=O)Nc1ccccc1N1CCOCC1`: the inhibition was 3.89%.

As to `CCO/C=C1/C(=O)N(c2ccc(OC)cc2)C(=O)c2ccccc21`, the inhibition is 4.8%.
